# A selection: hits, their analogues and other compounds. The true share with any hit is near 1.2%.
# C2C12 statin – suppression of simvastatin myotoxicity; C2C12 myotubes + simvastatin, ATP luminescence, 48 h; scaled: DMSO 0, geranylgeraniol control 100; rescue of ATP level, % at 7.49 µM; 330,000 tested, 0.78% active;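 active = mean ATP rescue above about 67%, or every replicate alone reaching that limit, limit read from the data, passing the limit was not always enough; inconclusive = no clear call, values can overlap the other calls; inactive = mean under the limit and some replicate under it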;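 note: myotubes were challenged with 10 µM simvastatin during compound exposure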
# miR-122 sensor – inhibitors of miR-122 in Huh7 cells. Huh7 miR-122 Renilla luciferase sensor, 48 h; neutral wells = 0, positive control = 100. activation (reporter increase), % at 12.5 µM. 340,000 tested, 0.3% active;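 active = mean replicate activation score at least 90 and every replicate individually at or above 90; inconclusive = only one of the two criteria met; inactive = neither criterion met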;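 note: higher luciferase means less miR-122 activity so hits act as miR-122 inhibitors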
# PglD inh – blocks C. jejuni PglD acetyltransferase activity | purified PglD enzyme, DTNB colorimetric CoA detection | inhibition, % at 12.5 µM | 360,000 tested, 0.098% active; in the data active = inhibition above about 16%, passing the limit was not always enough; inconclusive = no clear call, values can overlap the other calls
# NSD2 inh – NSD2 (human) methyltransferase inhibition | O96028 | NSD2 peptide methylation, AlphaScreen, 120 min | inhibition, % at 12.5 µM | 310,000 tested, 0.54% active; in the data active = inhibition above about 50%
# Starred values were filed as active, the others as inactive; ? = inconclusive; . = no result given; ! = not active in a repeat; [ ] = remark or other dose.
SMILES,C2C12 statin,miR-122 sensor,PglD inh,NSD2 inh
O=[N+]([O-])c1cccnc1C1OCCO1,.,.,-2,-3
Cc1ccc(N(Cc2cc3ccccc3[nH]c2=O)C(=O)c2cccs2)cc1C,101*,2,1,44
N#Cc1nc(COc2ccccc2)oc1N1CCOCC1,106*,0,1,.
C[C@@H]1CN([C@H](C)CO)C(=O)c2cccc(NS(=O)(=O)c3ccc(Cl)cc3)c2O[C@@H]1CN(C)Cc1ccc(C(=O)Nc2ccccc2N)cc1,.,26[16.7 µM],0,.
COc1ccc(CN(Cc2cccn2C)C(=O)c2cc3cc(OC)ccc3[nH]2)cc1,124*,3,4,0
CCC(=O)N(C)C[C@@H]1Oc2ncc(-c3ccccc3C)cc2C(=O)N([C@H](C)CO)C[C@@H]1C,18,7[16.7 µM],5,.
CCOC(=O)CSC1=C(C#N)C(c2ccc3c(c2)OCO3)CC(=O)N1 (configuration not stated),.,-5,-3,3
O=C(NC1CCCC1)C(c1ccsc1)N(C(=O)Cc1cccs1)c1ccc(F)cc1 (configuration not stated),14,.,-4,.
Cc1ccc(C(O)CN2C3=NCCN3c3ccccc32)cc1 (configuration not stated),121*,-5,-3,0
CCOC(=O)C1CCCN(C2CC(=O)N(c3ccc(N4C(=O)CC(N5CCCC(C(=O)OCC)C5)C4=O)cc3)C2=O)C1 (configuration not stated),.,-2,-16,0
CCSc1nc(C2CC2)cc(-c2ccco2)c1C#N,100*,-9,-12,4
CCC(C(=O)NC1CCCC1)N(C(=O)Cn1nnc(-c2ccc(OC)c(OC)c2)n1)c1cccc(O)c1 (configuration not stated),139*,-4,-2,-3
COC(=O)CCCCCCC(=O)Nc1ccc(C2OC(CSc3nc4ccccc4s3)CC(c3ccccc3)O2)cc1 (configuration not stated),.,.,5,.
CCOc1ccc(CSC(CC(=O)O)C(=O)O)cc1 (configuration not stated),103*,-7,1,-5
C[C@@H]1CN([C@H](C)CO)C(=O)c2cc(NC(=O)Nc3ccc(F)cc3)ccc2O[C@@H](C)CCCCO[C@H]1CN(C)S(=O)(=O)c1cccs1,141*!,-5,-1,.
Cc1ccc(CCNc2ccc3ccccc3c2)cn1,94*,-4,.,5
CN(C)CCCNCCCNC(=O)c1ccccn1,-2,-4,0,2
CC(C)CC#Cc1ccc2c(c1)O[C@H](CN(C)C(=O)C1CCC1)[C@H](C)CN([C@@H](C)CO)S2(=O)=O,-8,-20[16.7 µM],3,.
CCC(=O)Nc1ccc2c(c1)C(=O)N(C)[C@@H]1CC[C@H](CC(=O)N[C@@H](C)c3ccccc3)O[C@H]1CO2,-9,0[16.7 µM],4,.
COc1ccc(NC(=O)Nc2ccc3c(c2)CC(=O)N([C@@H](C)CO)C[C@@H](C)[C@@H](CN(C)C(=O)NC(C)C)O3)cc1,-37,101*[16.7 µM],6,.
Cc1cc(O)c(C(C)C)cc1N=Nc1ccccc1C(=O)O,7,190*,-5,10
Cc1ccnc(N2CCCC(C(=O)NCc3cccs3)C2)n1 (configuration not stated),11,0,-6,-3
Cn1nccc1C(=O)Nn1cnnc1,118*,-11,7,-2
CCSc1nc2ccc(OC)cc2cc1C#N,8,0,-1,-3
C[C@H](CO)N1C[C@H](C)[C@H](CN(C)S(=O)(=O)c2ccc(F)cc2)Oc2ccc(NC(=O)c3ccncc3)cc2CC1=O,-11,-8[16.7 µM],0,.
SMILES,C2C12 statin,miR-122 sensor,PglD inh,NSD2 inh
O=C1N=C(N2CCc3ccccc3C2)S/C1=C\c1cccc(O)c1,.,109*,7,0
C/C=C/c1cnc2c(c1)C(=O)N([C@@H](C)CO)C[C@H](C)[C@@H](CN(C)C(=O)C1CCOCC1)O2,9,-9[16.7 µM],-3,.
COc1ccc(S(=O)(=O)Nc2ccc3c(c2)C(=O)N([C@@H](C)CO)C[C@@H](C)[C@@H](CN(C)S(=O)(=O)c2ccc(F)cc2)OCCCC[C@H](C)O3)cc1,151*,13[16.7 µM],-3,.
C[C@@H]1CN([C@@H](C)CO)C(=O)c2cccc(NS(=O)(=O)c3cccs3)c2O[C@H]1CN(C)C(=O)Nc1ccc(C(F)(F)F)cc1,22,0[16.7 µM],-6,.
COc1ccccc1NS(=O)(=O)c1cccc(NC(=O)c2nc3nc(C)cc(C)n3n2)c1,126*,6,3,1
COCC(=O)Nc1ccc2c(c1)C(=O)N(C)[C@H]1CC[C@H](CC(=O)NCC(F)(F)F)O[C@@H]1CO2,14,-12[16.7 µM],-2,.
CCCCNc1nc2c(-c3ccccc3)nnn2c2ccccc12,.,.,.,-5
COc1ccc(OC)c(NC(=O)CSc2nc3n[nH]c(C)c3c(=N)n2-c2cccc(Cl)c2C)c1,-1,.,-2,4
COc1ccc(CN2C[C@H](O)COC[C@@H]3O[C@@H](CC(=O)NCc4ccccc4Cl)CC[C@H]32)cc1,17,2[16.7 µM],6,.
COc1ccc(NS(=O)(=O)c2cc(NC(=O)c3sccc3C)ccc2N2CCOCC2)cc1,1,188*,0,-2
Cc1cc(C)cc(NC(=S)N(CCCN2CCN(C)CC2)Cc2cccs2)c1,-3,-1,6,2
O=C(/C=C/c1ccc([N+](=O)[O-])cc1)N1CCN(Cc2ccccc2)CC1,-3,-2,3,-2
C[C@H]1CN([C@@H](C)CO)S(=O)(=O)c2ccc(-c3cncnc3)cc2O[C@H]1CN(C)C(=O)c1ccc2c(c1)OCO2,2,9[16.7 µM],1,.
O=C(O)C[C@@H]1CC[C@H]2[C@@H](COC[C@H](O)CN2S(=O)(=O)c2ccc(F)cc2)O1,-3,-5[16.7 µM],-2,.
Cc1c(NC(=O)C(Sc2ccccc2)c2ccccc2)cccc1[N+](=O)[O-] (configuration not stated),112*,-1,0,-1
COc1ccc(CN(C)C[C@@H]2Oc3ccc(NC(=O)CCC(F)(F)F)cc3CC(=O)N([C@H](C)CO)C[C@H]2C)cc1,102*,1[16.7 µM],7,.
COc1ccc(C(=O)CC(=O)c2ccc(OC)cc2)cc1,4,-7,-2,-5
C[C@H]1CCCCO[C@@H](CN(C)C(=O)NC2CCCCC2)[C@@H](C)CN([C@@H](C)CO)C(=O)c2cc(NC(=O)Nc3cccc4ccccc34)ccc2O1,96*,3[16.7 µM],-5,.
O=C(C(=O)N(Cc1ccccc1)Cc1ccccc1)c1c(-c2ccccc2)[nH]c2ccccc12,-7,100*,-2,.
COc1ccc(S(=O)(=O)N(C)C[C@H]2Oc3ccc(NC(=O)CCCN(C)C)cc3CC(=O)N([C@H](C)CO)C[C@@H]2C)cc1,-6,-1[16.7 µM],-1,.
OC(c1ccc(F)cc1)c1ncc(-c2ccccc2F)[nH]1 (configuration not stated),-2,146*,2,1
Cc1cc(N/N=C/c2ccc(O)cc2O)nc(N2CCOCC2)n1,.,-12,2,1
CCCC#Cc1ccc2c(c1)O[C@H](CN(C)Cc1ccccc1)[C@@H](C)CN([C@H](C)CO)S2(=O)=O,9,.,2,.
CCOc1cc(N2CCOCC2)c(OCC)cc1NC(=O)CN1C(=O)NC2(CCCCCCC2)C1=O,-6,5,-3,2
OC[C@@H]1Nc2ccc(-c3cccc(F)c3)cc2[C@H]2[C@@H]1CCN2Cc1ccc(F)cc1,24,7[16.7 µM],3,.
COc1cc(NC(=O)c2cccs2)c(C(=O)OCC(=O)NCc2ccco2)cc1OC,105*,-3,7,-1
CC(=O)N[C@H]1CC[C@H](CC(=O)NCc2ccc(Cl)cc2)O[C@H]1CO,-1,.,17*,.
CCOc1ccc(-c2ncncc2-c2ccc(OC)cc2)c(O)c1,14,5,0,5
CCCCOC(=O)CSC1=C(C#N)C(c2ccc3c(c2)OCO3)CC(=O)N1 (configuration not stated),102*,7,1,0
Nc1nnnn1NCc1cccc(OCc2ccccc2)c1,104*,3,-1,7
